Among the data in PubChem BioAssay (Tox21) are Potency, outcome and max activation values, retold here.

“And” between values parts separate entries of the source, which are not always exact repeats. Equal values may be shown once. Inconclusive results are not listed. Some compounds were tested as several samples or in several runs, with calls that do not always agree. The source made the active and inactive calls. Unless noted, calls follow the shape of the dose curve; as a rule, active = well fitted curve in the direction sought with a large enough effect in the repeat runs; inconclusive = weak or mixed curves; inactive = no such curve, though single readings can be large; an effect the other way counts as inactive or inconclusive.

For assay [1], the target named is Progesterone receptor (Homo sapiens) (UniProt P06401). Put plainly: qHTS assay to identify small molecule agonists of the progesterone receptor (PR) signaling pathway (AID 1346784; calls by dose curve; also: nearly all actives have a fitted effect of over 30% in size). The method in brief:
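Agonist qHTS: compounds pinned onto 3,000 PR-UAS-bla HEK 293T cells per well in charcoal-stripped serum medium, 16hr at 37C, then beta-lactamase activity measured by LiveBLAzer FRET fluorescence after 2 hours at room temperature.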

The target is the same in assay [2]. As to the kind of experiment: qHTS assay to identify small molecule antagonists of the progesterone receptor (PR) signaling pathway (AID 1346795; active = well fitted inhibition curve with a large enough effect in the signal ratio in the repeat runs, not every such curve was filed as active; the % refers to the signal ratio). The gist of the method: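 Antagonist mode with agonist R5020 at 1 nM final and 16 hr incubation at 37C. Reporter was beta-lactamase driven by UAS in HEK293T (PR-UAS-bla), 2% charcoal-stripped serum; signal from LiveBLAzer FRET substrate, 2 hr at room temperature.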

Assay [3] is described as follows: qHTS assay to identify small molecule antagonists of the progesterone receptor (PR) signaling pathway - cell viability counter screen (AID 1346798). Also: series mostly up to about 92 µM; nearly all actives have a fitted effect of over 50% in size. The method in brief:
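Cytotoxicity read as CellTiter-Glo luminescence (30 min, room temperature) in the same wells as the beta-lactamase readout. HEK293T PR-UAS-bla cells in charcoal-stripped 2% FBS received compound and R5020, then 16 h at 37C, 5% CO2.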

A short description of assay [4]: qHTS assay to identify small molecule agonists of the progesterone receptor (PR) signaling pathway - cell viability counter screen (AID 1346799; calls by dose curve; also: nearly all actives have a fitted effect of over 45% in size). The gist of the method: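 Cytotoxicity measured by CellTiter-Glo luminescence (30 min, RT) in the same wells as the PR beta-lactamase agonist read. Those HEK293T cells had 16 h compound treatment at 37 C in 2% charcoal-stripped FBS medium.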

Assay [5] can be described thus: qHTS assay to identify small molecule antagonists of the TGF-beta/Smad signaling pathway - cell viability counter screen (AID 1346824). Also: nearly all actives have a fitted effect of over 50% in size. The gist of the method: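 SBE-bla HEK 293T cells, incubated overnight, then compound plus 0.25 ng/mL TGF-beta1 (stock added) for 5 hr at 37 C. Viability was read in the same wells by CellTiter-Glo luminescence after 30 min at room temperature.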

A short description of assay [6]: qHTS assay to identify small molecule agonists of the TGF-beta/Smad signaling pathway - cell viability counter screen (AID 1346829). Also: top concentration of the series differs between compounds; nearly all actives have a fitted effect of over 45% in size. The gist of the method:
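After overnight seating at 37 C and 5% CO2, reporter cells got compounds for 5 hr and FRET substrate for 2 hr; cell viability then came from CellTiter-Glo luminescence.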

Assay [7] can be described thus: qHTS assay to identify small molecule agonists of the TGF-beta/Smad signaling pathway (AID 1346859; active = well fitted activation curve with a large enough effect in the signal ratio in the repeat runs, not every such curve was filed as active; the % refers to the signal ratio; also: series mostly up to about 77 µM). The method in brief: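 Fluorescence (ex 405 nm; em 460 and 530 nm) was read 2 h after LiveBLAzer FRET substrate at RT. The preceding compound treatment of overnight-plated SBE-bla HEK293T cells lasted 5 h at 37 C.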
Assay [8] can be described thus: Human pregnane X receptor (PXR) small molecule agonists, qHTS cell viability counter screen (AID 1346977). Also: nearly all actives have a fitted effect of over 50% in size. The method in brief: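 Same-well viability read: CellTiter-Fluor added after 23 hr compound exposure, fluorescence measured 1 hr later. Cells were PXR-Luc HepG2 seeded at 2,000/well in 5% charcoal-stripped FBS medium, rested 5 hr before dosing at 37 C.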
A short description of assay [9]: Caspase-3/7 induction in HepG2 cells by small molecules, qHTS assay (AID 1346978). Also: nearly all actives have a fitted effect of over 15% in size. The gist of the method: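 Wild-type HepG2 cells, 2,000/well, settled 5 hr at 37 C and 5% CO2, then compound-treated for 17 hr; caspase-3/7 activity read by luminescent Caspase-Glo 3/7 after 30 min at room temperature.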
Assay [10] is described as follows: Caspase-3/7 induction in CHO-K1 cells by small molecules, qHTS assay (AID 1346980). Also: nearly all actives have a fitted effect of over 15% in size. The method in brief:
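Wild-type CHO-K1 cells exposed to compounds for 17hr at 37 C, 5% CO2. Caspase-3/7 activity then measured by Caspase-Glo 3/7 luminescence after 30min at room temperature.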

Assay [11] can be described thus: Caspase-3/7 induction in HepG2 cells by small molecules, qHTS cell viability counter screen (AID 1346981). Also: series mostly up to about 92 µM; nearly all actives have a fitted effect of over 30% in size. The method in brief: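 Multiplexed with the caspase-3/7 assay: HepG2 cells, 16 hr compound treatment, CellTiter-Fluor viability detection by fluorescence.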
For assay [12], the target named is Nuclear receptor subfamily 1 group I member 2 (Homo sapiens) (UniProt O75469). As to the kind of experiment: Human pregnane X receptor (PXR) small molecule agonists, qHTS assay (AID 1346982). Also: nearly all actives have a fitted effect of over 35% in size. The method in brief:
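We seeded PXR-Luc HepG2 cells in assay medium containing 5% charcoal-stripped FBS, added compounds 5 hr later, incubated 24 hr, and read luminescence with ONE-Glo reagent.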

Assay [13] has as its target Cytochrome P450 2D6 (Homo sapiens) (UniProt P10635). As to the kind of experiment: Cytochrome P450 Family 2 Subfamily D Member 6 (CYP2D6) small molecule antagonists: luciferase reporter qHTS assay (AID 1671196). Also: nearly all actives have a fitted effect of over 50% in size. Also: potency is read from the fitted curve at half-maximal effect. The gist of the method: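 Luminescence (RLU), read 20 min after detection reagent, indicated CYP2D6 conversion of proluciferin to luciferin during a 1 h NADPH-dependent reaction at room temperature.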

Assay [14] concerns the target Cytochrome P450 2C19 (Homo sapiens) (UniProt P33261). Put plainly: Cytochrome P450 Family 2 Subfamily C Member 19 (CYP2C19) small molecule antagonists: luciferase reporter qHTS assay (AID 1671197). Also: nearly all actives have a fitted effect of over 65% in size. Also: potency is read from the fitted curve at half-maximal effect. The method in brief: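 Inhibition of CYP2C19 was scored from loss of luminescence in a P450-Glo proluciferin substrate assay, NADPH-started and run 1 h at 37C, with ketoconazole as positive control.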

A short description of assay [15]: Caspase-3/7 induction in CHO-K1 cells by small molecules, qHTS cell viability counter screen (AID 1346979). Also: nearly all actives have a fitted effect of over 35% in size. The method in brief:
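Cytotoxicity counter screen: CellTiter-Fluor added to compound-treated wild-type CHO-K1 cells at 16 h (37C, 5% CO2), fluorescence measured 1 h later; same wells as caspase-3/7 measurement.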

The target of assay [16] is Thyrotropin-releasing hormone receptor (Homo sapiens) (UniProt P34981). As to the kind of experiment: qHTS assay to identify small molecule antagonists of the thyrotropin-releasing hormone receptor (TRHR) signaling pathway (AID 1346877; active = well fitted inhibition curve with a large enough effect in the repeat runs, not every such curve was filed as active; also: series mostly up to about 51 µM). The method in brief: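 Screening used HEK293 cells engineered with TRHR, with a brief 5 min room-temperature compound exposure preceding addition of TRH to 1 nM. The read-out was kinetic calcium-dye fluorescence, concentration-response from 15 doses in triplicate.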
Chain of Thyrotropin-releasing hormone receptor (Homo sapiens) (P34981 whole entry, looked up): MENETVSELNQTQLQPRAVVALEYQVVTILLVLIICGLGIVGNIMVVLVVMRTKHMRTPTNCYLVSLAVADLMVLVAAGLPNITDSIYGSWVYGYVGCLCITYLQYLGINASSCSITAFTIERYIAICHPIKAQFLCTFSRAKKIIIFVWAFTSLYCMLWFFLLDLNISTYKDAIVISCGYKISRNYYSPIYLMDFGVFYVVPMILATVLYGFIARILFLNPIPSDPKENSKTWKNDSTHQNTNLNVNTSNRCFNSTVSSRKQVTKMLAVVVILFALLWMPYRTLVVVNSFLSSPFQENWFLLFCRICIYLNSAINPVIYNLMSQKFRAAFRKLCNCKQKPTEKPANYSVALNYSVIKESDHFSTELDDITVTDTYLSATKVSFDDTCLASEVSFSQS

For assay [17] the target is unchanged. Put plainly: qHTS assay to identify small molecule agonists of the thyrotropin-releasing hormone receptor (TRHR) signaling pathway (AID 1346891; calls by dose curve; also: series mostly up to about 58 µM). The gist of the method: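 Agonist-mode intracellular calcium readout: kinetic fluorescence over 3 min at 1 s intervals after compound addition to TRHR-HEK293 cells (18 h seeded, 2 h dye-loaded at 37 C). Fifteen concentrations, triplicates.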

For assay [18], the target named is Nuclear receptor subfamily 1 group I member 2 (Rattus norvegicus) (UniProt Q9R1A7). Put plainly: Rat pregnane X receptor (rPXR) activation by small molecules, qHTS assay (AID 1346983). Also: nearly all actives have a fitted effect of over 20% in size. The settings on record: rPXR luciferase reporter cells, One-Glo luminescence, 24 h; stronger effect = higher value. The gist of the method:
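Cell-based rPXR activation assay: rPXR cells, 2,000 per well, rested 5hr at 37 C, then exposed to compounds in DMSO for 24 hr at 37 C. Luciferase activity read by One-Glo luminescence after 30 min at room temperature.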
% is scaled to controls: 0 for no effect and ±100 for the full control effect.

Chain of Nuclear receptor subfamily 1 group I member 2 (Homo sapiens) (O75469 whole entry, looked up): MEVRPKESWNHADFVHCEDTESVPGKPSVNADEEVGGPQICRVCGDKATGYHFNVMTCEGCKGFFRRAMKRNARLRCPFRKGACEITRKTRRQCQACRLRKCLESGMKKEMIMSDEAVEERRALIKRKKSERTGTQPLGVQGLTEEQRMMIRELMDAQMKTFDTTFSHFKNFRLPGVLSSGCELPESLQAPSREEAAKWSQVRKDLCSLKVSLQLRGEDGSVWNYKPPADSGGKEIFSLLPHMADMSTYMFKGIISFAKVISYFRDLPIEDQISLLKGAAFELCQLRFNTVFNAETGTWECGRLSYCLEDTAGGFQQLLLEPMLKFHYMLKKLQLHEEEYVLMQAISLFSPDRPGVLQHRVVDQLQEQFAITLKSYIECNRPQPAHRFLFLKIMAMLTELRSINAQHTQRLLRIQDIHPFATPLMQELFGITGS
Chain of Progesterone receptor (Homo sapiens) (P06401 whole entry, looked up): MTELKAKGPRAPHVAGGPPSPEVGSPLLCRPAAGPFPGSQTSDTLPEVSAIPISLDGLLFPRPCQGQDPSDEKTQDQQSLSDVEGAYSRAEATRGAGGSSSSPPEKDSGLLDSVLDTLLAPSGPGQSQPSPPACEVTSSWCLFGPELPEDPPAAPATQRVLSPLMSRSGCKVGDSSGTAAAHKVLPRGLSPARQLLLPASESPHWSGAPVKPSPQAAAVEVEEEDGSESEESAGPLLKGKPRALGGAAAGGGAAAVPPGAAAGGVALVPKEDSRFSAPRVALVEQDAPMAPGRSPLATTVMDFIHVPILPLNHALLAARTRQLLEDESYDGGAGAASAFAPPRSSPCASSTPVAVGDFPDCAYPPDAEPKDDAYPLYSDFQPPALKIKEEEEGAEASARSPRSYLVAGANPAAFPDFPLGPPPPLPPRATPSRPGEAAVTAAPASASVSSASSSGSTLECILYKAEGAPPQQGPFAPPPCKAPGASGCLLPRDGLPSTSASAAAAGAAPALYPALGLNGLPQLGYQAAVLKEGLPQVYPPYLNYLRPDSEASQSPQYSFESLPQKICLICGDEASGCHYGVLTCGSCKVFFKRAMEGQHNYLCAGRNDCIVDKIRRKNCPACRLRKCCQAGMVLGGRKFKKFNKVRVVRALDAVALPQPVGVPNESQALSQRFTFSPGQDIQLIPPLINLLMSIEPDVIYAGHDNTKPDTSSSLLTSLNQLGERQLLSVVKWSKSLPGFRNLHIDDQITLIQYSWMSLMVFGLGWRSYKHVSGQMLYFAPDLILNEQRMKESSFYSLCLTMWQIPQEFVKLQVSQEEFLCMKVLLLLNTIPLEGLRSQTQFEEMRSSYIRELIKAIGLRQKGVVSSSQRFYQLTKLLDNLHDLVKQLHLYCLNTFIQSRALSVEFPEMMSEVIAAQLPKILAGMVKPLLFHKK
Chain of Cytochrome P450 2D6 (Homo sapiens) (P10635 whole entry, looked up): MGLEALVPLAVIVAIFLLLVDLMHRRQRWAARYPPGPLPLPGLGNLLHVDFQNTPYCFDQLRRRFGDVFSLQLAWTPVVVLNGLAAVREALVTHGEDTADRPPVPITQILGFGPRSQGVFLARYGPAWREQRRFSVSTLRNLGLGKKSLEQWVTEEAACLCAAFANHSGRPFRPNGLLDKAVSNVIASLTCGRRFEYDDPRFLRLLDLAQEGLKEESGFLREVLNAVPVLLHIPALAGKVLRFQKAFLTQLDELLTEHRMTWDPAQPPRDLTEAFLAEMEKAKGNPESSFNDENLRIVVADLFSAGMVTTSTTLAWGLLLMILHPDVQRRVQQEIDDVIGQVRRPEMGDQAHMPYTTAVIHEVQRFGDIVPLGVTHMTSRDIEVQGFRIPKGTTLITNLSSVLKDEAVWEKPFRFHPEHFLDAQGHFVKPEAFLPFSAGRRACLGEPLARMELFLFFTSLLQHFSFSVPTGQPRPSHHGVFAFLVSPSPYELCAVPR
Chain of Cytochrome P450 2C19 (Homo sapiens) (P33261 whole entry, looked up): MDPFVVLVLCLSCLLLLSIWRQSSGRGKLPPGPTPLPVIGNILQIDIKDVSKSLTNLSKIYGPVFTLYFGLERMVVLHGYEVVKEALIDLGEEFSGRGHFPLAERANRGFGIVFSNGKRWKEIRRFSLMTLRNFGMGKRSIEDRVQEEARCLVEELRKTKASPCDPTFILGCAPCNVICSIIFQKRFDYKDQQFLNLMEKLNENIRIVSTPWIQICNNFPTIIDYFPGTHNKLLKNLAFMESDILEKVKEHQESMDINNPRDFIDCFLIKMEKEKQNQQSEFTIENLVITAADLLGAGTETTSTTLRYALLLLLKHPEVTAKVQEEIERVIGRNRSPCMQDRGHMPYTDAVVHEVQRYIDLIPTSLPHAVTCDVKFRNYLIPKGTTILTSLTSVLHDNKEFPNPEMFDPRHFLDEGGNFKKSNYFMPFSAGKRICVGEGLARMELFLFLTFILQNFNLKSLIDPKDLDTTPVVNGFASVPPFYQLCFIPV
Chain of Nuclear receptor subfamily 1 group I member 2 (Rattus norvegicus) (Q9R1A7 whole entry, looked up): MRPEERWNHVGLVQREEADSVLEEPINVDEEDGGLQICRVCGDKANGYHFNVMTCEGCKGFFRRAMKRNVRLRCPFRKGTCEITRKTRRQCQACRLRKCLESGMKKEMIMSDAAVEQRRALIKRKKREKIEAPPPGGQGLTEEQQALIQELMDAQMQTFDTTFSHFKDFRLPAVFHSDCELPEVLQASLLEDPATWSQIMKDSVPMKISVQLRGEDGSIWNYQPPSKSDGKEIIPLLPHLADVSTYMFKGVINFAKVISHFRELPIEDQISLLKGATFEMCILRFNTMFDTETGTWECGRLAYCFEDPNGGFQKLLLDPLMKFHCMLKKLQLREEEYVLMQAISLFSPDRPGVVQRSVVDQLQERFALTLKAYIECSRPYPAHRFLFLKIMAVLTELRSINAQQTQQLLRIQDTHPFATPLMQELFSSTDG

Take `O=C1CCCCCCCCCCC1`: the Potency result in assay [1], in assay [2], in [3], in assay [4], in assay [5] and in [6] was “inactive” each time. Also, the Potency result in [7], in assay [8], in assay [9], in [10], in assay [11] and in assay [12] was “inactive” in each case. In addition, the Potency entry in [13] and in assay [14] was “inactive” each time.
As to `CC(=O)OC/C=C(\C)CCC=C(C)C`, the Potency entry in assay [1], in [2], in assay [3], in [5], in assay [6] and in [7] was “inactive” in each case. Moreover, the Potency entry in assay [8], in assay [9], in assay [15], in assay [10], in assay [11] and in [12] was “inactive” in each case. Besides, the Potency entry in assay [13] was “inactive”. In addition, the Potency entry in [14] was “inactive and 39.9 µM (active)”.
In the case of `C=CC(C)(C)C`, the Potency entry in [1], in assay [2], in assay [3], in [4], in [5] and in [6] was “inactive” throughout. Also, the Potency result in assay [7], in assay [8], in assay [9], in assay [10], in [11] and in assay [12] was “inactive” in each case. Also, the Potency entry in assay [13] and in [14] was “inactive” each time.
With `CCCCCCC(=O)O`, the Potency entry in assay [1], in [2], in [3], in assay [4], in assay [5] and in [6] was “inactive” in each case. The Potency entry in assay [7], in assay [8], in [9], in assay [10], in assay [11] and in assay [12] was “inactive” each time. Further, in assay [13], the Potency result is “inactive”.
For `Cc1cc(CC(=O)O)n(C)c1C(=O)c1ccc(Cl)cc1`, the Potency result in [1], in [3], in assay [4], in assay [5], in assay [6] and in assay [16] was “inactive” in each case. In addition, the Potency result in [8], in assay [9], in assay [15], in [10], in [11] and in [13] was “inactive” each time. In [17], the call was inactive. Besides, the max activation in assay [18] is -4.94% (inactive) and -11.5% (inactive).
For the molecule `CC(C)(C)NC[C@H](O)COc1nsnc1N1CCOCC1`, the Potency result in [1], in [2], in assay [3], in [4], in assay [5] and in [6] was “inactive” each time. Moreover, the Potency result in [7], in assay [8], in [9], in assay [10] and in assay [11] was “inactive” in each case.
As for `CCCCCCCCC(=O)O`, the Potency entry in assay [1], in assay [3], in assay [4], in assay [5], in [6] and in assay [7] was “inactive” each time. For the same molecule, the Potency result in [16], in assay [8], in [9], in assay [10], in assay [11] and in [12] was “inactive” in each case. Besides, the outcome in assay [17] was inactive. Further, in assay [13], the Potency is 34.4 µM (active) and inactive.
